Laboratory results taken from the supplement of paper PMC13380429.

What was measured:
[1] = test system: Vero E6 infected with SARS-CoV-2; experiment: morphology score (similarity to uninfected cells); higher = more like uninfected cells; conditions: 24 h
[2] = test system: Vero E6 infected with SARS-CoV-2; experiment: SARS-CoV-2 infection rate relative to infected DMSO; higher = more infection, active = 60 or less; conditions: 24 h

SMILES	morphology score [1]	SARS-CoV-2 infection rate [2]
CCOc1cc(C(=O)N2CCC(N3CCN(C)CC3)CC2)ccc1Nc1ncc2c(n1)N(C1CCCC1)c1ccccc1C(=O)N2C (10 µM)	-0.264	122% (inactive)
Fc1ccc(-c2c3cccc(C(F)(F)F)c3nn2Cc2ccc(F)cc2Cl)cc1 (10 µM)	0.289	95.5% (inactive)
FC(F)(F)C(F)(F)C(F)(F)C(F)(F)C(F)(F)C(F)(F)C(F)(F)C(F)(F)Br [perflubron] (10 µM)	0.0887	102% (inactive)
O=C(O)C[C@H](O)C[C@H](O)/C=C/c1c(C2CC2)nc2ccccc2c1-c1ccc(F)cc1 [pitavastatin] (10 µM)	-0.127	115% (inactive)
CC[C@H]1OC(=O)[C@H](C)[C@@H](O[C@H]2C[C@@](C)(OC)[C@@H](O)[C@H](C)O2)[C@H](C)[C@@H](O[C@@H]2O[C@H](C)C[C@H](N(C)C)[C@H]2O)[C@](C)(O)C[C@@H](C)CN(C)[C@H](C)[C@@H](O)[C@]1(C)O [azithromycin] (10 µM)	0.236	98.5% (inactive)
CCCCCCCCCCCCCCCC(=O)OC[C@H](O)[C@H]1OC(=O)C(O)=C1O [L-ascorbyl-6-palmitate] (10 µM)	-0.0423	112% (inactive)
CCn1c2ccccc2c2cc(CNCc3ccccc3OC)ccc21 (10 µM)	0.26	87% (inactive)
C/C=C/C=C/C(=O)O [sorbic-acid] (10 µM)	-0.0925	101% (inactive)
COc1cc(/C=C/C(=O)O)ccc1O [ferulic-acid] (10 µM)	-0.0443	110% (inactive)
O=[N+]([O-])/C=C/c1ccc2c(c1)OCO2 [3,4-methylenedioxy-beta-nitrostyrene] (10 µM)	0.58	41% (active)
OC[C@H]1O[C@@H](OCCc2ccc(O)cc2)[C@H](O)[C@@H](O)[C@@H]1O [salidroside] (10 µM)	0.0363	116% (inactive)
COc1ccc(-c2ccc3cc(C(=O)O)ccc3c2)cc1C12CC3CC(CC(C3)C1)C2 [adapalene] (10 µM)	-0.091	104% (inactive)
CNc1nc(C)nc(N[C@H]2CCC[C@@H](C(=O)NCc3ccc(C#N)cc3C(F)(F)F)C2)n1 (10 µM)	-0.0488	104% (inactive)
O=C1CCc2cc(OCCCCc3nnnn3C3CCCCC3)ccc2N1 [cilostazol] (10 µM)	-0.112	110% (inactive)
COC(=O)C1=CO[C@@H](O[C@@H]2O[C@H](CO)[C@@H](O)[C@H](O)[C@H]2O)[C@@H]2C(CO)=CC[C@H]12 [geniposide] (10 µM)	-0.322	116% (inactive)
N[C@@H]1CN(c2c(F)cc3c(=O)c(C(=O)O)cn([C@@H]4C[C@@H]4F)c3c2Cl)CC12CC2 [sitafloxacin] (10 µM)	-0.0334	106% (inactive)
CN(C)c1cc(CNCC(C)(C)C)c(O)c2c1C[C@H]1C[C@H]3[C@H](N(C)C)C(O)=C(C(N)=O)C(=O)[C@@]3(O)C(O)=C1C2=O [omadacycline] (10 µM)	0.179	97.5% (inactive)
N=C(N)NCCC[C@H](NC(=O)[C@@H]1CCCN1C(=O)[C@@H]1CSSC[C@H](N)C(=O)N[C@@H](Cc2ccc(O)cc2)C(=O)N[C@@H](Cc2ccccc2)C(=O)N[C@@H](CCC(N)=O)C(=O)N[C@@H](CC(N)=O)C(=O)N1)C(=O)NCC(N)=O [vasopressin] (10 µM)	0.0923	95.5% (inactive)
Oc1c(I)cc(I)c2cccnc12 [iodoquinol] (0.833333 µM)	0.155	99.5% (inactive)
CC(=O)O[C@H]1C[C@@]2(C)[C@@H](C[C@@H](O)[C@H]3[C@@]4(C)CC[C@@H](O)[C@@H](C)[C@@H]4CC[C@@]32C)/C1=C(\CCC=C(C)C)C(=O)O [fusidic-acid] (10 µM)	0.063	98% (inactive)
CC(C)c1ccc(NC(=O)Cn2cnc3c2c(=O)n(C)c(=O)n3C)cc1 (10 µM)	0.0452	109% (inactive)
CCCN1CCCC[C@H]1C(=O)Nc1c(C)cccc1C [ropivacaine] (10 µM)	0.0192	104% (inactive)
CCCCCOc1ccc(-c2ccc(-c3ccc(C(=O)N[C@H]4C[C@@H](O)[C@@H](O)NC(=O)[C@@H]5[C@@H](O)[C@@H](C)CN5C(=O)[C@H]([C@@H](C)O)NC(=O)[C@H]([C@H](O)[C@@H](O)c5ccc(O)cc5)NC(=O)[C@@H]5C[C@@H](O)CN5C(=O)[C@H]([C@@H](C)O)NC4=O)cc3)cc2)cc1 [anidulafungin] (10 µM)	-0.164	110% (inactive)
